The supplement of paper PMC12636033
± gives the standard deviation of the averaged measurements. Whole data set: some 33,000 sequences, median “E-score (rank enrichment, -0.5 to 0.5)” near -0.0068, cut for the highest 2% near 0.24. The sample holds the highest values, similar sequences and a random draw of the others, so the mix is not that of the screen.

system: muMax20 (Max(13-93) K31hArg/K57hArg, M65Nle); assay: PBM 8-mer E-score (E-score (rank enrichment, -0.5 to 0.5)); higher = stronger preferential binding
Experimental: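 Protein binding microarray (universal PBM chip covering all 10-mers in fixed probe flanks) with chemically synthesized human Max(13-93) bHLH-LZ analogs (not full-length Max) bearing noncanonical residues (hArg, Tha, Aib, Nle at 65) and aromatic Cys staples. Read-out per 8-mer (and its reverse complement): E-score (rank-based enrichment, -0.5 to 0.5) and Z-score of median probe intensity.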

Sequence	PBM 8-mer E-score
CCAAATCA	-0.0102 ± 0.046
CGAAACAG	-0.176 ± 0.0078
TGATTTAA	0.177 ± 0.05
ACGTGACT	0.234 ± 0.088
CTGAATAC	-0.0332 ± 0.1
AAGGCGGA	-0.113 ± 0.044
CACGGGCG	-0.217 ± 0.14
AAGATACT	0.117 ± 0.038
AGTTGCAT	0.287 ± 0.067
ATACTACA	0.222 ± 0.078
AACCTTAT	0.0715 ± 0.044
GAAAGGCC	-0.109 ± 0.036
AGGCTATG	-0.0609 ± 0.077
ACATGGTA	0.287 ± 0.017
AATAGGTC	-0.0485 ± 0.14
AATATGTC	0.0382 ± 0.013
ACTGTATA	0.255 ± 0.011
ACTGATGG	-0.0638 ± 0.09
ACATGGTC	0.245 ± 0.08
CCCCGAAA	-0.0496 ± 0.15
CTTATTTA	0.0812 ± 0.083
AAAACCTT	0.103 ± 0.011
GACGGCCA	-0.0819 ± 0.046
AGATACAG	0.218 ± 0.024

Sequence	PBM 8-mer E-score
ACACACGA	0.188 ± 0.037
CATATAAG	0.154 ± 0.076
TCGGAACA	-0.0705 ± 0.069
AGAAAAAA	0.231 ± 0.056
CCCGCCCG	-0.0341 ± 0.0082
ACAGGCCT	-0.0825 ± 0.039
CTCCGGAG	-0.227 ± 0.079
ACACATCT	0.11 ± 0.072
ACTTGATC	-0.00466 ± 0.064
AGTATTAA	0.268 ± 0.03
ATAGTAGG	0.0443 ± 0.12
ACGTGGAG	0.245 ± 0.14
ATCCTCAA	-0.0775 ± 0.063
AAGTGGAT	0.00777 ± 0.081
ACGGTGTG	-0.143 ± 0.056
CTCTTCGA	0.0225 ± 0.082
AAACACGA	0.194 ± 0.04
GATATAAA	0.139 ± 0.03
AGCAGTAA	-0.0641 ± 0.1
CCGTAGTC	-0.131 ± 0.045
CCCATGCA	0.133 ± 0.01
TCTAAACA	0.16 ± 0.033
GGCCTATA	-0.132 ± 0.045
AAAAAAAT	0.168 ± 0.066

Sequence	PBM 8-mer E-score
CCGTGCAA	-0.0343 ± 0.018
ATATACTA	0.3084 ± 0.0014
GAAACATA	0.249 ± 0.1
ATGGGATC	0.0291 ± 0.075
TATAACAA	0.258 ± 0.015
AAGCAAAT	0.172 ± 0.025
ACAAGGGT	0.0627 ± 0.11
CCTCGCTC	-0.0787 ± 0.12
CAATCATC	-0.0452 ± 0.15
TGAGAACA	0.115 ± 0.095
AAAATACA	0.159 ± 0.058
AATAACAG	0.0596 ± 0.12
TTGTAAAA	0.24 ± 0.053
ACACAGGA	0.0105 ± 0.0057
AGAAGCAA	0.1 ± 0.028
ACACATAA	0.265 ± 0.041
ATAGCGCG	0.0731 ± 0.084
ACTCGCGG	-0.0552 ± 0.016
AAACTCCA	-0.0494 ± 0.085
GTGTATTA	0.277 ± 0.0053
AAGATGTG	0.128 ± 0.009
CCACATGG	0.255 ± 0.11
